PubChem BioAssay
Activity calls are given as the source filed them. Unless noted, the rule behind the calls is not given here.

Tests used:
[1] = system: XIP peptide (Xip251-270) binding; assay: small-molecule binders of XIP peptide, primary screen, biochemical, small-molecule microarray, fluorescence 635/667 nm, 0.1 µg/mL protein (AID 1182); settings: fluorescent protein binding, 635 nm, higher = more signal, called active from +8 up or from −8 down
[2] = system: XIP peptide (Xip251-270); assay: small-molecule binders of XIP peptide, primary screen, biochemical, small-molecule microarray, fluorescence 635/667 nm, 0.5 µg/mL protein (AID 1183); settings: small-molecule microarray binding, fluorescence 635 nm; higher = more signal
[3] = Plasmodium falciparum growth inhibition, primary screen, strain 3D7, DAPI fluorescence, 100 nL (AID 1184);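 note: parasites grown inside human red blood cells in medium with human serum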; settings: P. falciparum 3D7 growth, 3 d, higher = more signal
[4] = molecular target: Homeobox protein Hox-A13 (Mus musculus) (UniProt Q62424); assay: inhibitors of HoxA13-DNA binding, primary screen, biochemical, fluorescence polarization, labeled oligonucleotide (AID 1185); settings: 15 min, higher = more signal, called active from +8 up or from −8 down
Sequence of Homeobox protein Hox-A13 (Mus musculus) (Q62424 whole entry, looked up): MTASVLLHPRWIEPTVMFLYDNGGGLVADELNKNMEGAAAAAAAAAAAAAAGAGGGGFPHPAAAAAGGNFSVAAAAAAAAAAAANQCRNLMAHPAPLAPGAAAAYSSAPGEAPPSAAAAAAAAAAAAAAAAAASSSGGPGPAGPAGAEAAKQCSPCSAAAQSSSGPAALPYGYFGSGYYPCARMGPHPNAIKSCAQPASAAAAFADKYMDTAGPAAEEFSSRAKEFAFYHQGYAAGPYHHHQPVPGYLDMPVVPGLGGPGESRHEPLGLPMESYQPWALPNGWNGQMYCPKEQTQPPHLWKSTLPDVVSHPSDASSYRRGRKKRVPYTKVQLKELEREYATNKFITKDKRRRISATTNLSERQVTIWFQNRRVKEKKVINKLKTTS

[5] = inhibitors of hydroxyurea-induced Chk1 phosphorylation, primary screen, imaging, HeLa, phospho-Chk1 antibody, percent positive cells (AID 1186); settings: hydroxyurea-induced phospho-Chk1 immunofluorescence imaging, higher = more signal
[6] = inhibitors of hydroxyurea-induced Chk1 phosphorylation, primary screen, imaging, HeLa, phospho-Chk1 nuclear intensity (AID 1187); settings: hydroxyurea-induced phospho-Chk1 immunofluorescence imaging, higher = more signal

## CCOC(=O)C1=CC[C@@H](c2cccc(Br)c2)N(S(=O)(=O)c2ccc(C)cc2)[C@H]1c1ccc([N+](=O)[O-])cc1
[1]
  composite z-score: 0.422 (inactive)
[2]
  composite z-score: 0.707
[3]
  z-score: -1.92
[4]
  z-score: 4.18 (inactive)
[5]
  z-score: 0.476 (inactive)
[6]
  z-score: 0.508 (inactive)

## COC(=O)C(CC#Cc1ccc2c(c1)[C@]1(C(=O)N2)[C@H](c2ccc(O)cc2)N2[C@H](c3ccccc3)[C@H](c3ccccc3)OC(=O)[C@H]2[C@@H]1C(=O)O)C(=O)OC
[1]
  composite z-score: -0.173 (inactive)
[2]
  composite z-score: 0.665
[3]
  z-score: -0.102
[4]
  z-score: -6.45 (inactive)
[5]
  z-score: 0.223 (inactive)
[6]
  z-score: -0.31 (inactive)

## O=C1N(Cc2ccccc2)c2ccccc2[C@H]2OC(c3ccc(OCCCO)cc3)=N[C@@]12CCS(=O)(=O)c1ccccc1
[1]
  composite z-score: 0.0535 (inactive)
[2]
  composite z-score: 0.371
[3]
  z-score: -2.56
[4]
  z-score: -1.54 (inactive)
[5]
  z-score: -0.103 (inactive)
[6]
  z-score: -0.0726 (inactive)

## C=C(CCCC)/C(=C/C[C@@H](OC(=O)c1ccncc1)c1ccccc1OCCO)c1cc(C(=O)OC)ccc1OC
[1]
  composite z-score: 0.711 (inactive)
[2]
  composite z-score: -0.127
[3]
  z-score: -2.98
[4]
  z-score: -3.47 (inactive)
[5]
  z-score: -0.585 (inactive)
[6]
  z-score: 0.185 (inactive)

## C=CC[C@]1(C(=O)NCC(O)CO)N=C(c2ccc(OCCCO)cc2)O[C@H]1c1ccccc1N=[N+]=[N-] (some centres not stated)
[1]
  composite z-score: 2.54 (inactive)
[2]
  composite z-score: 0.159
[3]
  z-score: -2.3
[4]
  z-score: -3.71 (inactive)
[5]
  z-score: -0.353 (inactive)
[6]
  z-score: -0.236 (inactive)

## C=CC[C@@]1(C(=O)NCC(O)CO)N=C(c2ccc(OCCCO)cc2)O[C@@H]1c1ccccc1 (some centres not stated)
[1]
  composite z-score: 2.6 (inactive)
[2]
  composite z-score: 0.691
[3]
  z-score: -0.869
[4]
  z-score: -4.25 (inactive)
[5]
  z-score: -0.379 (inactive)
[6]
  z-score: -0.244 (inactive)

## O=c1c2ccc(Br)cc2nc(-c2ccccc2)n1Cc1cccc(O)c1
[1]
  composite z-score: 0.0521 (inactive)
[2]
  composite z-score: 0.748
[3]
  z-score: -0.772
[4]
  z-score: -3.01 (inactive)
[5]
  z-score: -0.005 (inactive)
[6]
  z-score: -0.24 (inactive)

## C[N+](C)(C)CCCC[C@@H]1NC(=O)[C@@H]2C[C@H](C(=O)NCCCCCNC(=O)CS)[C@H](c3cccc(OCCO)c3)N2C1=O
[1]
  composite z-score: 0.17 (inactive)
[2]
  composite z-score: -0.0808
[3]
  z-score: 0.0793
[4]
  z-score: -3.31 (inactive)
[5]
  z-score: -0.209 (inactive)
[6]
  z-score: -0.123 (inactive)

## COCCOC(=O)N1C(=O)[C@@]2(c3cc(C#CC4(O)CCCCCC4)ccc31)[C@H](C(=O)N1CCN(c3ncccn3)CC1)[C@H]1C(=O)O[C@H](c3ccccc3)[C@H](c3ccccc3)N1[C@@H]2c1ccc(O)cc1
[1]
  composite z-score: 0.119 (inactive)
[2]
  composite z-score: 0.723
[3]
  z-score: -0.849
[4]
  z-score: -0.575 (inactive)
[5]
  z-score: 0.133 (inactive)
[6]
  z-score: 0.559 (inactive)

## COC(=O)[C@]1(Cc2ccccc2N=[N+]=[N-])N=C(c2ccc(OCCCO)cc2)O[C@@H]1c1ccccc1
[1]
  composite z-score: 0.857 (inactive)
[2]
  composite z-score: 0.797
[3]
  z-score: -1.44
[4]
  z-score: -2.09 (inactive)
[5]
  z-score: -0.88 (inactive)
[6]
  z-score: -1.26 (inactive)

## COC(=O)[C@@]1(Cc2ccccc2)[C@H]2c3cc(C(=O)N4CCCC4)n(Cc4ccc(OC(F)(F)F)cc4)c3C[C@H]2CN1C(=O)c1ccccc1
[1]
  composite z-score: 0.511 (inactive)
[2]
  composite z-score: 0.408
[3]
  z-score: -1.4
[4]
  z-score: -3.01 (inactive)
[5]
  z-score: 0.182 (inactive)
[6]
  z-score: -0.781 (inactive)

## CCOC(=O)C1=CC[C@@H](c2ccccc2)N(S(=O)(=O)c2ccc(C)cc2)[C@H]1C=C(C)C
[1]
  composite z-score: 0.568 (inactive)
[2]
  composite z-score: 0.721
[3]
  z-score: -2.17
[4]
  z-score: -0.721 (inactive)
[5]
  z-score: 0.213 (inactive)
[6]
  z-score: 0.0493 (inactive)

## O=C1C2C=CC(C(O)c3ccccn3)N(Nc3ccccc3)C2C(=O)N1c1ccccc1 (configuration not stated)
[1]
  composite z-score: 0.099 (inactive)
[2]
  composite z-score: 0.116
[3]
  z-score: -0.244
[4]
  z-score: -1.65 (inactive)
[5]
  z-score: -0.849 (inactive)
[6]
  z-score: -0.791 (inactive)

## [N-]=[N+]=Nc1ccccc1[C@H]1OC(c2ccc(OCCCO)cc2)=N[C@@]1(Cc1ccccc1)C(=O)NCc1ccccc1
[1]
  composite z-score: 1.39 (inactive)
[2]
  composite z-score: 0.596
[3]
  z-score: -2.24
[4]
  z-score: -2.71 (inactive)
[5]
  z-score: -0.684 (inactive)
[6]
  z-score: -0.5 (inactive)

## CCOC(=O)C1=CC[C@@H](c2ccc(N(CC)CC)cc2)N(S(=O)(=O)c2ccc(C)cc2)[C@H]1c1ccc([N+](=O)[O-])cc1
[1]
  composite z-score: 0.326 (inactive)
[2]
  composite z-score: 0.357
[3]
  z-score: -2.1
[4]
  z-score: -1.99 (inactive)
[5]
  z-score: 0.0638 (inactive)
[6]
  z-score: -0.244 (inactive)

## CCCCC=C[C@@H](NC(=O)CCc1ccccc1)c1ccccc1
[1]
  composite z-score: 0.286 (inactive)
[2]
  composite z-score: 0.518
[3]
  z-score: -0.425
[4]
  z-score: -0.0682 (inactive)
[5]
  z-score: -0.522 (inactive)
[6]
  z-score: -0.805 (inactive)

## COCCCNC(=O)[C@@]1(Cc2ccccc2CN=[N+]=[N-])N=C(c2ccc(OCCCO)cc2)O[C@H]1c1ccccc1N=[N+]=[N-]
[1]
  composite z-score: 0.167 (inactive)
[2]
  composite z-score: 0.668
[3]
  z-score: -2.22
[4]
  z-score: -2.62 (inactive)
[5]
  z-score: -0.498 (inactive)
[6]
  z-score: -0.475 (inactive)
